The source of these data is ChEMBL document CHEMBL3988442, “University of Dundee, Small-Polar-MMV Screening Library” (2021).

For some assays here: Potency and affinity values are given separately.

What all share (design): scale not given: direction of the effect not stated beside the values
Assay [1] deals with Protein translocase subunit SecA (Escherichia coli (strain K12)) (UniProt P10408). Description: Assay to Identify E. coli SecA ATPase Inhibitors. The assay is classed as functional. As to conditions: 30 µM.
The target in assay [2] is T1, Ubiquitin-activating enzyme e1, putative (Leishmania donovani (strain BPK282A1)) (UniProt E9BSI1).
T1 sequence (whole entry): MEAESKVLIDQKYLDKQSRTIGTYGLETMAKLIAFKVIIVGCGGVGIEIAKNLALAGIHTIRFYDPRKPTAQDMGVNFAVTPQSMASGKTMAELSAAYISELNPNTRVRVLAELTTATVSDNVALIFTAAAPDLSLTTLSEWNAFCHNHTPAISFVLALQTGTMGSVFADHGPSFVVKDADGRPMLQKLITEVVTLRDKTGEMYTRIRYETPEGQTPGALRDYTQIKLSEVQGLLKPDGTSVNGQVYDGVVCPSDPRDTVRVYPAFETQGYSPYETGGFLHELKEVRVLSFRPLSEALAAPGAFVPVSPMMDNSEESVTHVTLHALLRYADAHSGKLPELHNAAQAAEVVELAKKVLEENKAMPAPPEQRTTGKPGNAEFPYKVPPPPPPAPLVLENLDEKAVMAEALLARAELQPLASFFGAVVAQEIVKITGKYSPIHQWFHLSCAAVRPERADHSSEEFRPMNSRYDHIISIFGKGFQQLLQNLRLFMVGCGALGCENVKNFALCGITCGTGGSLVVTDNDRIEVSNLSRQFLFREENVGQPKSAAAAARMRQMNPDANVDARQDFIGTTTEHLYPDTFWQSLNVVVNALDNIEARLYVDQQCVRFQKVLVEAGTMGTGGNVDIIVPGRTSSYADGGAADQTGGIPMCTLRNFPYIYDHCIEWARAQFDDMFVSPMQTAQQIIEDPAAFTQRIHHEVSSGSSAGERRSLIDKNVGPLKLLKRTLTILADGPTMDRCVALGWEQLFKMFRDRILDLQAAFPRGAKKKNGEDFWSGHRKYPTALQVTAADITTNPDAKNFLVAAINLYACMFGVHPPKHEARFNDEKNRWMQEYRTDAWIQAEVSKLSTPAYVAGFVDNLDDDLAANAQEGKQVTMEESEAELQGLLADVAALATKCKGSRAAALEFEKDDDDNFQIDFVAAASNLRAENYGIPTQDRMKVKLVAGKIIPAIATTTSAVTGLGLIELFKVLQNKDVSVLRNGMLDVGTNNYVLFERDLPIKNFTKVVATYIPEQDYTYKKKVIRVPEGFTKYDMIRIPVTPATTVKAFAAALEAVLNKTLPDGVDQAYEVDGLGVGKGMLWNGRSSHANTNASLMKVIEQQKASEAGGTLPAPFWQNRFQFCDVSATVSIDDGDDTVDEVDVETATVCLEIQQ
The experiment in a line: Leishmania donovani Ubiquitin Activating Enzyme (LdE1). The assay is classed as functional. To be noted: 30 µM.

The target in assay [3] is AMP-activated protein kinase, AMPK (Homo sapiens) (UniProt P54646+O43741+P54619+Q9UGJ0+Q9Y478+Q13131+Q9UGI9). The experiment in a line: AMP-dependent Kinase enzyme assay. An in vitro enzyme assay that detects ADP turnover that is directly proportional to AMPK activity. This uses naive AMPK that is activated during the assay with MK-8722. The assay is classed as functional. As to conditions: 30 µM.

The target in assay [4] is Sialic acid-binding Ig-like lectin 9 (Homo sapiens) (UniProt Q9Y336). Description: Hs-Siglec9 ALPHAscreen SOP 20170721. To be noted: 10 µM. For orientation: In Alpha technology, singlet oxygen from a donor bead excites a nearby acceptor bead.
In another assay the test system is Trypanosoma cruzi. The experiment in a line: Trypanosoma cruzi phosphomannomutase and mannose-1-phosphate guanylyltransferase assay. To be noted: 10 µM. In kind it is functional.
The target of assay [5] is T2, Arginase-2, mitochondrial (Homo sapiens) (UniProt P78540).
T2 sequence (whole entry): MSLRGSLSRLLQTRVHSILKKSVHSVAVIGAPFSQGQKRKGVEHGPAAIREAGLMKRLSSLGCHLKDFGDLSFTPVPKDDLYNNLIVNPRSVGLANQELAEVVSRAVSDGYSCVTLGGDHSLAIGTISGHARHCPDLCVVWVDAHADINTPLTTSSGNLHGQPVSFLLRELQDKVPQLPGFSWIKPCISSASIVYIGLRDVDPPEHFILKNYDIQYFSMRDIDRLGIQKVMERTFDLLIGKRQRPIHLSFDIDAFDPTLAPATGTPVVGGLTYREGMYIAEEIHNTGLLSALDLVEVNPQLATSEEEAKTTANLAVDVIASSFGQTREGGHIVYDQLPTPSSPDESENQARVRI
Description: in vitro enzyme assay to detect the production of urea directly proportional to the activity of Arginase II. Also: in the data most compounds retested in dose-response had high values. The assay is classed as functional. As to conditions: 33.3 µM.

Assay [6] deals with T3, Proteasome subunit beta (Trypanosoma cruzi) (UniProt O96673).
T3 sequence (whole entry): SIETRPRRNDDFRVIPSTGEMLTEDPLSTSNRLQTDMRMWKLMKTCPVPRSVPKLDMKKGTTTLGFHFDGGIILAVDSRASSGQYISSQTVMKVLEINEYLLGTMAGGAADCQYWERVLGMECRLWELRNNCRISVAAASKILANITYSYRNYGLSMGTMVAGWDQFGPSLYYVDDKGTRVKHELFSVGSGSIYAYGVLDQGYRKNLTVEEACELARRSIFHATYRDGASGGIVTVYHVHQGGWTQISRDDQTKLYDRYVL
The experiment in a line: Trypanosoma cruzi proteasome chymotrypsin-like activity (TcProtChymo) assay. Also: in the data most compounds retested in dose-response had high values. The assay is classed as functional. As to conditions: 9.37 µM.

For another assay, the species on record is Homo sapiens. The experiment in a line: To identify inhibition of the IFN signalling (Jak-Stat) pathway via expression of an eGFP reporter gene under the control of an IFN-stimulated response element (ISRE) containing MxA promoter. The assay is classed as functional. As to conditions: 30 µM. (In a reporter assay the amount or activity of a reporter protein is the signal.)

In assay [7] the target is T4, Tyrosyl-tRNA synthetase, putative (Trypanosoma cruzi (strain CL Brener)) (UniProt Q4DSP6).
T4 sequence (whole entry): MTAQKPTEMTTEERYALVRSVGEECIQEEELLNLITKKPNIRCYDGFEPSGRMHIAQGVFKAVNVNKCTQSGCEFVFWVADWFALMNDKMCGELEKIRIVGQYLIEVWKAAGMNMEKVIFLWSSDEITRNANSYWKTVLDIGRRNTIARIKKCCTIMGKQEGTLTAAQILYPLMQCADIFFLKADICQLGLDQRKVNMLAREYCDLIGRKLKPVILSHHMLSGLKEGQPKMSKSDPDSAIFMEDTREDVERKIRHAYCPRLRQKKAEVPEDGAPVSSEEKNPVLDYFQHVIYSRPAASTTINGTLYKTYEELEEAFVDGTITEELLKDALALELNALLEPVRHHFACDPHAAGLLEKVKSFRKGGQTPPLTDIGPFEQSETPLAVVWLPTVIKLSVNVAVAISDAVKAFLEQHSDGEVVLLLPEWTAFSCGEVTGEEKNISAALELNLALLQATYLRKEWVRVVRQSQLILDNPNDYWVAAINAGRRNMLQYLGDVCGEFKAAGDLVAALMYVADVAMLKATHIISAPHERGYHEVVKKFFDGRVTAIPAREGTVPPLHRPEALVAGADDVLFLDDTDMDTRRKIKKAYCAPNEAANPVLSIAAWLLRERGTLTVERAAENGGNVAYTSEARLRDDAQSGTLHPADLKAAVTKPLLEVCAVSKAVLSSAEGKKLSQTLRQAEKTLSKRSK
The experiment in a line: Trypanosoma cruzi tyrosyl tRNA synthetase (TcYRS) _High Tyrosine SOP. Also: in the data most compounds retested in dose-response had high values. In kind it is functional. As to conditions: 30 µM.

Assay [8] has as its target T4, Tyrosyl-tRNA synthetase, putative (Trypanosoma cruzi (strain CL Brener)). Description: Trypanosoma cruzi tyrosyl tRNA synthetase (TcYRS) SOP. The assay is classed as functional. To be noted: 30 µM.
In assay [9] the target is Chromo domain-containing protein 1 (Saccharomyces cerevisiae (strain ATCC 204508 / S288c) (Baker's yeast)) (UniProt P32657). The experiment in a line: ScCHD-1 Enzyme Inhibition Assay. Also: in the data most compounds retested in dose-response had high values. In kind it is functional. To be noted: 30 µM.
Chain of Chromo domain-containing protein 1 (Saccharomyces cerevisiae (strain ATCC 204508 / S288c) (Baker's yeast)) (P32657 whole entry, the tested form may be a part): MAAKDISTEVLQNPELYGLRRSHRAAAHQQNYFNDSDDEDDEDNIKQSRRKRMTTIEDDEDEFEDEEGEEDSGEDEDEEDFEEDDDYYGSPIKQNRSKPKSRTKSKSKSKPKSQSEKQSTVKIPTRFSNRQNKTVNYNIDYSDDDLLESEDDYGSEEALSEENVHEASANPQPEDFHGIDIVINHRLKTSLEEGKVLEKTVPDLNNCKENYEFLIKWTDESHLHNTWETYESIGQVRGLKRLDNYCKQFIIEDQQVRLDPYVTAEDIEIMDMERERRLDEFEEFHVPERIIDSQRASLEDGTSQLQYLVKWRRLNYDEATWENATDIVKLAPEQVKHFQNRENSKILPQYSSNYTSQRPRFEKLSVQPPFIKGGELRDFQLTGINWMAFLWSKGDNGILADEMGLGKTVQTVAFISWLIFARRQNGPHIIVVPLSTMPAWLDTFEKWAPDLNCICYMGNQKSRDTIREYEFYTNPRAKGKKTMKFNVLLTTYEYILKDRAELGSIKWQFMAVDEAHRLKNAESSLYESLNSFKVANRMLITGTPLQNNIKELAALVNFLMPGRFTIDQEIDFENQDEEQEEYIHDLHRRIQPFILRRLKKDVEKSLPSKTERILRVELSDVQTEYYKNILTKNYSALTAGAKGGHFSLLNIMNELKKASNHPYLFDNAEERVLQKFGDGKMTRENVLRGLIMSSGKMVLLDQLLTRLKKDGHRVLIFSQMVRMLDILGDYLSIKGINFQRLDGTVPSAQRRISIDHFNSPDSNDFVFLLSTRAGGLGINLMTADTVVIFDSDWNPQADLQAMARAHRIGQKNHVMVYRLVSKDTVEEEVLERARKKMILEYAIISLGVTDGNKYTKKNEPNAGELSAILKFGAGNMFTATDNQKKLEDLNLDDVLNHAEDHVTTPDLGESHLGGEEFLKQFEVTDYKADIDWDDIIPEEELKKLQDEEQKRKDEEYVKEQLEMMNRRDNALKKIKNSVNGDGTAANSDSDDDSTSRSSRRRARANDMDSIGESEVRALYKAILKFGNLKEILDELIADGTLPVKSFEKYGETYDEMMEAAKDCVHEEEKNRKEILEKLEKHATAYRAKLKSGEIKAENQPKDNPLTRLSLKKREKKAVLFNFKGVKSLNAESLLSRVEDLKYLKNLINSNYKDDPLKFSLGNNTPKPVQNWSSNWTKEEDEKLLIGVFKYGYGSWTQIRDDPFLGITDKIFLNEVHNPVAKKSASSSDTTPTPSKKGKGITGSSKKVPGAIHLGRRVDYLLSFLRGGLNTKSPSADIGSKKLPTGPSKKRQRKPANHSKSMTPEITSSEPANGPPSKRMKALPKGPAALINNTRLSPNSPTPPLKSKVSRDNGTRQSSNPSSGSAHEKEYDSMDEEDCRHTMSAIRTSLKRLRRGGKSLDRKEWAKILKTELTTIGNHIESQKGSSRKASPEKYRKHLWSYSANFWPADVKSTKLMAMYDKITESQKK

Chain of Sialic acid-binding Ig-like lectin 9 (Homo sapiens) (Q9Y336 whole entry): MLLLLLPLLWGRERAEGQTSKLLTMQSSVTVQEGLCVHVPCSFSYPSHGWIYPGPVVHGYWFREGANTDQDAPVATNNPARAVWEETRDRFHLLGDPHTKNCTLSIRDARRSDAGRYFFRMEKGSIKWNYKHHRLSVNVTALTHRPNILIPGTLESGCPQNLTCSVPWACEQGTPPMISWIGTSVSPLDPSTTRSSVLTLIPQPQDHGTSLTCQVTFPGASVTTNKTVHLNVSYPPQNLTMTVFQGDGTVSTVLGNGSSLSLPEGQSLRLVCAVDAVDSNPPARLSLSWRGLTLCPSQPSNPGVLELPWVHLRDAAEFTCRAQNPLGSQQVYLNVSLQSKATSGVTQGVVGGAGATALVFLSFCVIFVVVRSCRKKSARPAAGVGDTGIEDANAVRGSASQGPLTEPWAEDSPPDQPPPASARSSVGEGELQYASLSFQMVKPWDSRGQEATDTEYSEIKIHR
Chain of Protein translocase subunit SecA (Escherichia coli (strain K12)) (P10408 whole entry): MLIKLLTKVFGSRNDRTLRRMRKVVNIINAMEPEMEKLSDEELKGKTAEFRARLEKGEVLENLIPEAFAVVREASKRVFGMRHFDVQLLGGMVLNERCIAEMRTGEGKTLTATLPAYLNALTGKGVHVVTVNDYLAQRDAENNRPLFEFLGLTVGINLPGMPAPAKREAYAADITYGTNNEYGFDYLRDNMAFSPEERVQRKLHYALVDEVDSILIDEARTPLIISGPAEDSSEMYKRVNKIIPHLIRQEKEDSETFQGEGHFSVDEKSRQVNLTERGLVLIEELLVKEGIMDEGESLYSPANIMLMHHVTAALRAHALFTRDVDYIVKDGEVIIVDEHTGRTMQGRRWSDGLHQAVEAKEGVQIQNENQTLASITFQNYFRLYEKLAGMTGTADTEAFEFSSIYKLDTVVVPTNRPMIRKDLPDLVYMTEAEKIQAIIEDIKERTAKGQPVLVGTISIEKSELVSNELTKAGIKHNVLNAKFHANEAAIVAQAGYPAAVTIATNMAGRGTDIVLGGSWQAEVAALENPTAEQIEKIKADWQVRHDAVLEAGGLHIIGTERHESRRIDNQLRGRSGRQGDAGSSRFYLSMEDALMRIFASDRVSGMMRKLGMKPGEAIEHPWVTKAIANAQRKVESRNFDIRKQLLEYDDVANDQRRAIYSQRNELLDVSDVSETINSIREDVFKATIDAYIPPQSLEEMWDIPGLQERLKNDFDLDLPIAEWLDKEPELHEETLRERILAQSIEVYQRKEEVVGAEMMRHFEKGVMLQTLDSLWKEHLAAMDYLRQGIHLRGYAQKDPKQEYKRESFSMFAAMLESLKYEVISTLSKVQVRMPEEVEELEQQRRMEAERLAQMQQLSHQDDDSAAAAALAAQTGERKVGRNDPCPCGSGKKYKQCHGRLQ

As for `OCCOc1nc(-c2ccccc2Cl)no1`, the Percent Effect in assay [1] was -1.86%; in assay [2], 11%; in assay [3] it was -5.12%; in [4], 4.94%; in the assay on Trypanosoma cruzi, 4.9%; in [5] it was 18.6%. The Percent Effect in assay [6] was 20.4%; in the assay filed under Homo sapiens it was 24.7%; in assay [7], 6.45%; in [8] it was 20%; in [9] it was -5.57%.
In the case of `O=C(Cc1ccccc1F)N1C[C@@H]2COC[C@]2(COc2cccnc2)C1`, the Percent Effect was -2.71% in assay [1]; 8.11% in assay [2]; 2.48% in assay [3]; 0.934% in assay [4]; -1.66% in the assay with Trypanosoma cruzi; 10.5% in assay [5]. Further, the Percent Effect in assay [6] was 17.5%; in the assay filed under Homo sapiens, -1.09%; in [7], 3.24%; in assay [8] it was 12.8%; in assay [9] it was -2.39%.
As for `O=C1CC[C@H]2[C@H](CCN2C(=O)C2CCOCC2)N1Cc1ccncc1`, the Percent Effect in [1] is -2.75%; in [2], 22.7%; in assay [3], -7.93%; in assay [4], 0.426%; in the assay on Trypanosoma cruzi it was 2.95%; in assay [5], -3.35%. The Percent Effect in assay [6] was 17.7%; in the assay listed under Homo sapiens it was -2.05%; in assay [7] it was 6.35%; in [8], 15.4%; in [9], -9.4%.
For `CC(=O)c1cc(CC(=O)NCc2ccc(CN(C)C)cc2)cs1`, the Percent Effect was -2.94% in [1]; 8.11% in [2]; -1.37% in assay [3]; 9.94% in assay [4]; 6.37% in the assay with Trypanosoma cruzi; 0.476% in assay [5]. Further, the Percent Effect in assay [6] is -1.21%; in the assay listed under Homo sapiens, 1.37%; in assay [7], 2.65%; in [8] it was 4.88%; in [9] it was -2.09%.
As to `Cc1nc(CN2CCc3nn(C(C)C)c(=O)cc3C2)oc1C`, the Percent Effect in assay [1] is -3.86%; in assay [2], -2.63%; in assay [3] it was -91.7%; in [4] it was 5.18%; in the assay with Trypanosoma cruzi it was -3.83%; in assay [5], 6.83%. Also, the Percent Effect was 10.4% in assay [6]; -4.72% in the assay listed under Homo sapiens; -3.45% in assay [7]; -8.64% in assay [8]; 2.02% in assay [9].
Regarding `CNc1cc(C)nc(C2CN(Cc3cc[nH]n3)CCO2)c1` (stereo not given), the Percent Effect in [1] was -2.72%; in [2] it was 1.35%; in [3], 11.4%; in assay [4] it was -2.27%; in the assay with Trypanosoma cruzi, -7.51%; in assay [5], -6.26%. Further, the Percent Effect is -0.156% in assay [6]; -17.5% in the assay listed under Homo sapiens; 0% in [7]; 3.9% in assay [8]; -10.1% in assay [9].
Regarding `CCOCC1CN(C(=O)c2ccncc2)Cc2nn(C)cc21` (stereo not given), the Percent Effect in assay [1] is 2.34%; in assay [2], 16%; in assay [3] it was -4.74%; in [4] it was 2.25%; with Trypanosoma cruzi, 0.193%; in assay [5] it was -51.1%. Besides, the Percent Effect in assay [6] is 9.23%; in the assay filed under Homo sapiens, -2.51%; in assay [7], 6.25%; in [8], 22.5%; in [9], -3.97%.
Consider `CCc1nsc(NC2CCCn3nc(CC)nc32)n1` (stereo not given), for which the Percent Effect was -6.19% in assay [1]; 8% in assay [2]; -4.68% in assay [3]; 26% in assay [4]; 7.3% in the assay on Trypanosoma cruzi; 6.25% in assay [5]. For the same compound, the Percent Effect in [6] was 13.6%; in the assay filed under Homo sapiens, 0.363%; in [7], 3.83%; in assay [8], 13.6%; in assay [9], -7.22%.
Consider `Clc1ccc2cccnc2c1CN1CCCC(Cn2cncn2)C1` (stereo not given), for which the Percent Effect in assay [1] was -4.92%; in assay [2] it was 0%; in [3] it was -3.69%; in [4], 7.75%; with Trypanosoma cruzi it was 0.279%; in assay [5] it was 1.66%. The Percent Effect in [6] worked out at 12%; in the assay listed under Homo sapiens, 18.1%; in [7], 7.92%; in assay [8] it was 13.4%; in assay [9], 3.69%.
`CC(=O)Nc1nc(CN2CCOC(Cn3cc(C)cn3)C2)cs1` (stereo not given): the Percent Effect in assay [1] is -2.79%; in assay [2], 15.6%; in assay [3], 9.13%; in assay [4] it was -6.5%; with Trypanosoma cruzi, 0.0979%; in assay [5], 0.21%. For the same compound, the Percent Effect was 19.5% in assay [6]; 2.79% in the assay filed under Homo sapiens; 3.81% in assay [7]; 21.2% in [8]; -20.4% in assay [9].
